# tim23-1 inh – tim23-1 yeast growth inhibition; inhibition, % at 20 µM; S. cerevisiae tim23-1 growth, BacTiter-Glo luminescence, 24 h; AID 463212; hit rate 1.3% among 330,000;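 active = growth inhibition of the mutant yeast at or above 50%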;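 note: temperature-sensitive mutant grown at 25 °C; plate controls were DMSO-treated mutant yeast for no effect and medium wells lacking yeast for full effect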
# NALP3 yeast inh – blocks the NALP3 inflammasome reconstituted in yeast | inhibition, % at 10 µM | Yeast reconstituted NLRP3/ASC/caspase-1, beta-gal luminescence, 24 h | AID 2825 | hit rate 0.39% among 330,000;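 active = inhibition of 50% or more; inactive = inhibition below 50%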;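 note: plate controls were induced DMSO wells for no effect and uninduced yeast grown without galactose for full effect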
# tim10-1 inh – inhibits growth of tim10-1 mutant yeast; S. cerevisiae tim10-1 ts strain growth, BacTiter-Glo, 24 h; inhibition, % at 20 µM; hit rate 2.2% among 330,000;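 active = inhibition of at least 40%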;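 note: mutant grown at 25 °C; 0% = DMSO wells with yeast and 100% = wells holding no yeast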
# TIM10 inh – growth inhibitors of TIM10 yeast strain; S. cerevisiae TIM10 strain growth, BacTiter-Glo luminescence, 24 h; inhibition, % at 10 µM; hit rate 1.4% among 330,000;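 active = inhibition of 40% or more at the single tested concentration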;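 note: wild-type TIM10 isogenic control strain grown at permissive 25 °C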
# PfHsp90 set2 – reduces growth (ATP signal) of yeast expressing P. falciparum Hsp90; S. cerevisiae expressing PfHsp90, BacTiter-Glo ATP, 48 h; yeast lacking PDR1 and PDR3 efflux regulators; inhibition, % at 9.4 µM; hit rate 0.32% among 310,000; AID 504621;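 active = every replicate shows inhibition above about 80%, whatever the replicate mean, limit read from the data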;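 note: 0% = DMSO neutral controls and 100% = 20 µM radicicol positive controls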
# SKKanGAS inh – inhibitors of SKKanGAS S. pyogenes growth in kanamycin (SK-promoter or general growth effect); BacTiter-Glo, 6 h; inhibition, % at 7.5 µM; hit rate 1.3% among 300,000; AID 1662;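 active = mean replicate score, as percent of positive control median, at least 50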;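 note: strain carries kanamycin resistance gene driven by streptokinase promoter and grows in 40 µg/ml kanamycin; loss of luminescence reflects streptokinase promoter inhibition or plain growth inhibition; 0% = median of DMSO wells and 100% = positive control at its reference dose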
# tim23-1 conf – confirmation of tim23-1 mutant yeast growth inhibitors. shares compounds with tim23-1 inh. S. cerevisiae tim23-1 growth, BacTiter-Glo luminescence, 24 h. inhibition, % at 20 µM. hit rate 83% among 4,400;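 active = inhibition above about 39% in either of two replicate wells at 20 µM, limit read from the data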;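 note: temperature-sensitive tim23-1 mutant grown at 25 °C; 0% = DMSO wells with yeast and 100% = medium wells without yeast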
# The depositor's hits bear a star; . = no result shown; ! = repeats disagree. The list is not random: actives were taken first. Their share in the collection is about 4.6%.
SMILES,tim23-1 inh,NALP3 yeast inh,tim10-1 inh,TIM10 inh,PfHsp90 set2,SKKanGAS inh,tim23-1 conf
Cc1nn(-c2ccc(Cl)cc2Cl)c(=O)c2ccccc12,8,37,20,-3,-3,-2,.
O=C1/C(=C/c2ccc(Br)cc2)Oc2cc(O)ccc21,56*,15,19,29,-10,5,51*
Cn1nnnc1SCC(=O)C(C)(C)C,1,6,-7,-21,-7,-2,.
COc1ccc(NC(=O)C2CCC(=O)N2C(=O)OCc2ccccc2)cc1 (stereo not given),4,21,10,-2,-1,-2,.
COc1ccc(-c2nc(-c3cccc(C)c3)nc(N3CCN(C)CC3)c2C#N)cc1,59*,24,30,36,-3,1,44*
O=S(=O)(Nc1ccc(N2CCCCC2)cc1)c1cccs1,21,-6,15,5,8,-7,.
O=C(O)CN(Cc1ccccc1)S(=O)(=O)c1ccc2c(c1)OCCO2,0,-15,-9,5,31,-3,.
COc1ccc(/C=N/NC(=O)CC(=O)N/N=C/c2ccc(OC)cc2)cc1,-3,3,16,2,3,18,.
Cc1ccc(C2CC(c3cccs3)=NN2C(=O)CCl)cc1 (stereo not given),64*,31,25,35,-49,10,-29
Cc1ccc(-c2c3c(nc4sc(C(N)=O)c(N)c24)CCCC3)o1,50*,-2,36,2,7,7,48*
O=C1C2C3C=CC(C3)C2C(=O)N1c1ccccc1 (stereo not given),-6,5,4,4,.,-3,.
CSCc1ccc(C(=O)N2CCC(CCC(=O)N(C)Cc3ccccc3)CC2)o1,22,2,17,16,-26,1,.
CCc1nnc(NC(=O)CSc2nc3c(cc2C#N)CCC3)s1,94*,15,6,-9,-42,4,5
CCCN(CCC)C1=N/C(=C\c2ccco2)C(=O)N1c1ccccc1,48,9,35,15,3,0,.
CC[C@@H]1C(c2ccccc2)=NN(c2ccc(Br)cc2)[C@H]1C(=O)N1CCOC1=O,58*,.,21,20,3,.,39
CCC1CCc2sc(C(=O)NCC3CCCO3)cc2C1 (stereo not given),51*,27,11,7,-27,.,38
Cc1nc(-c2ccccc2)sc1C(N)=O,96*,18,17,6,-22,-1,7
O=C(Nc1ccc(Cl)c(Cl)c1)Nc1ccon1,53*,-3,29,24,-31,67*,48*
CCCCC1NC(=S)N(C2CCCCC2)C1=O (stereo not given),58*,-12,8,33,-18,3,22
CC(C)(C)C(=O)N1CCN(c2ncnc3scc(-c4ccccc4)c23)CC1,51*,13,31,26,-20,7,29
COc1cccc(/C=C(\C)C(=O)c2c(C)cc(C)[nH]c2=O)c1OC,0,11,0,1,6,-3,.
C=CCNC(=O)C(=O)Nc1ccc2c(c1)N(S(=O)(=O)c1cccs1)CCC2,51*,16,35,35,9,10,42*
Cc1ccc(N2CC(C(=O)Nc3ccc(N4CCOCC4)cc3)CC2=O)cc1C (stereo not given),11,7,9,-14,-14,-5,.
Cc1ccc(C)c(OCC(=O)Nc2ccccc2C(=O)N2CCOCC2)c1,14,30,11,9,2,12,.
Cn1ccnc1C(=O)Cc1ccc([N+](=O)[O-])cc1,23,11,13,18,.,0,.
COc1ccc(C(=O)N/N=C/c2ccc(OC)c(COc3ccc(F)cc3F)c2)cc1,55*,2,9,20,13,16,40*
CCOC(=O)C(=O)Nc1ncc(Cl)s1,33,19,5,17,16,-2,.
O=C(COc1ccccc1)N1CCN(S(=O)(=O)c2cccc([N+](=O)[O-])c2)CC1,8,10,15,3,-3,0,.

# Source: PubChem
